Source: PubChem (National Center for Advancing Translational Sciences (NCATS))
AmpC no deterg – blocks E. coli AmpC beta-lactamase in detergent-free assay. P00811. AmpC nitrocefin hydrolysis, absorbance 480 nm, 0.0001% Triton. Potency, µM (top dose mostly 57.1 µM), for inactives: at the top dose activity change, negative = inhibition, usual class: inhibitors. 330,000 compounds, 0.52% hits;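 also: plate controls were no compound for no effect and no enzyme for full effect; nearly all actives have a fitted effect of over 20% in size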
Target sequence (P00811 whole entry, looked up): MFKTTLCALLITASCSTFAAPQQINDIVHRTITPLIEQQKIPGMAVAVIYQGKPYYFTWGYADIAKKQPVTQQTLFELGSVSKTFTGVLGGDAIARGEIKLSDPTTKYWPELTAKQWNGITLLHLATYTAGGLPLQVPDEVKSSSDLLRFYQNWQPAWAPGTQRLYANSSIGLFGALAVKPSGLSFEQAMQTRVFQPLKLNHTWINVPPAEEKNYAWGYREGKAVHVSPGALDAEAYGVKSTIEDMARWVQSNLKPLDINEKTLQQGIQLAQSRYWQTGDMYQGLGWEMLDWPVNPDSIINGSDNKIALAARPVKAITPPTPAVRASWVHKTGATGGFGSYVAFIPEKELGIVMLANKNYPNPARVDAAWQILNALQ
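20 mM phosphate pH 7.0 + 0.01% (detergent screen) or 0.0001% Triton X-100; 5.3 nM AmpC reagent; cpd preinc 15 min RT; nitrocefin (800 uM stock) to start; A480 q20 s × 4 min; Activity was normalised to no-enzyme and no-compound control wells.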
HCV inhibitor – blocks hepatitis C virus | 340,000 compounds, 3.4% hits | Potency, µM (series often up to 41.8 µM), for inactives: at the highest dose activity change, negative = inhibition, actives largely listed as inhibitors | Huh7.5.1 HCVcc-Cre infection, luciferase reporter, 44 h
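Cells (1,000/well) were plated 4 h before compound, then infected with HCVcc-Cre virus (~0.5 moi). After 44 h further culture, infection was read as luciferase luminescence following a 15 min substrate incubation at room temperature.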
Pf growth 96h – P. falciparum growth inhibition at 96 hour, primary screen for plastid delayed-death inhibitors | P. falciparum luciferase reporter growth, 96 h | Potency, µM (top dose mostly 28.7 µM), inactives show at the highest dose activity change, negative = inhibition, actives largely listed as inhibitors | 320,000 compounds, 6.9% hits | AID 504834
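96 h incubation, 37 C, 5% CO2, of luciferase-reporter P. falciparum-infected RBCs (2% hematocrit, 0.05% parasitemia final) with test compounds; endpoint luminescence.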
AMA1-RON2 inh – disrupts binding of P. falciparum AMA1 to RON2. Potency, µM (top dose mostly 58.2 µM), inactives show at the top dose activity change, negative = inhibition, usual class: inhibitors. 360,000 compounds, 0.2% hits. AlphaScreen AMA1-biotinylated RON2 peptide binding;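 also: 0% = vehicle wells and -100% = peptide control; nearly all actives have a fitted effect of over 45% in size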
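AMA1 (3D7) with his tag at 25 nM final met compounds first, then biotinylated RON2 peptide at 25 nM; detection used donor plus acceptor beads, 10 µg/mL apiece, read by AlphaScreen after 30 min at room temperature.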
AmpC inh detg – inhibitors of E. coli AmpC beta-lactamase with detergent | AmpC hydrolysis of nitrocefin, absorbance 480 nm, 0.01% Triton | Potency, µM (highest dose often 114 µM), for the others: at the highest dose activity change, negative = inhibition, actives largely listed as inhibitors | 370,000 compounds, 0.041% hits;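 also: 0% = no-compound wells and -100% = no-enzyme wells; nearly all actives have a fitted effect of over 25% in size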
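AmpC (5.3 nM in the dispensed reagent) in 20 mM phosphate pH 7.0 with 0.01% (detergent screen) or 0.0001% Triton X-100 was preincubated with compounds for 15 min at room temperature. Nitrocefin was then added from an 800 uM solution, and hydrolysis was followed at 480 nm.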
Pf growth 48h – P. falciparum growth inhibition at 48 hours (one generation). P. falciparum luciferase growth in erythrocytes, 48 h. Potency, µM (titrated, usually from 28.7 µM), without a hit: at the highest dose activity change, negative = inhibition, hits mostly inhibitors. 310,000 compounds, 5.9% hits. AID 504832
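First compound was added to culture medium, then infected red cells at 0.1% parasitemia and 2% hematocrit (final). After incubation at 37 C under 5% CO2, luciferase detection reagent was dispensed and light output recorded.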
An asterisk follows results filed as active; ? = inconclusive; · = no result shown; [ ] = remark or other dose. The list is not random: actives were taken first. Their share in the collection is about 11%. Calls follow the shape of the dose curve; as a rule, active = well fitted curve in the direction sought with a large enough effect; inconclusive = small, poorly fitted or top-dose-only effect, or another doubt; inactive = no such curve, though single readings can be large; an effect the other way counts as inactive or inconclusive. Unless noted, % is scaled to controls: 0 for no effect and ±100 for the full control effect; potency is read from the fitted curve at half-maximal effect.

SMILES	AmpC no deterg	HCV inhibitor	Pf growth 96h	AMA1-RON2 inh	AmpC inh detg	Pf growth 48h
O=C(c1ccccc1Cl)n1nc(-c2cccnc2)nc1NCc1ccc(F)cc1	·	·	·	·	16%	·
Cc1nn(-c2ccccc2)c(Cl)c1/C=C1\C(=O)N(C)C(=S)N1C	-13%[11.4 µM]	?	13µM*	-2%	-4%	?
C/C(=N/Nc1nc(C)cc(C)n1)c1ccc(Br)cc1	119%	?	-34%	28%	-16%	?
Cc1ccc(F)cc1CNC(=O)c1cc(COc2ccc3ncccc3c2)on1	-19%	2.8µM*	?	-9%	8%	11%
Cc1cccc(CN(CC(=O)N/N=C/c2cccs2)S(=O)(=O)c2ccc(Cl)cc2)c1	-38%	11µM*	?	-1%	-14%	-1%
O=C(COCc1cc(-c2ccc(F)cc2)on1)Nc1cccc(Cl)c1Cl	·	·	·	·	16%	·
CCCCNC(=O)C(C1CCCCC1)N(CCN(C)C)C(=O)CCCN1C(=O)NC(c2ccc(-c3ccccc3)cc2)C(C(=O)OCc2ccccc2)=C1C (configuration not stated)	178%	10µM*	·	·	·	·
CCN(CC)S(=O)(=O)c1cccc(-c2nnc(SCCOc3ccc(Cl)cc3)o2)c1	-6%	?	10µM*	23%	-6%	-24%
CCOc1cc(/C=N/NC(=O)CN2CCOCC2)ccc1OCc1ccc(Cl)cc1	40%	-13%	13µM*	-23%	5%	?
Cc1ccc(NC(=O)c2ccc(NCCCN3CCOCC3)c([N+](=O)[O-])c2)cc1Cl	159%	11µM*	79%	5%[2.32 µM]	?	2.3µM*
CCOC(=O)Cc1nn(CC)c(=O)c2ccccc12	-6%	17%	10%	-5%	9%	44%
CCOc1ccc(Nc2nc(C)c(NC(=O)c3cccc(F)c3)c(Nc3ccc(OCC)cc3)n2)cc1	·	·	·	·	17%	·
CN1CCc2nc3ccccc3c(C(=O)OCC(=O)N(CCC#N)c3ccccc3)c2C1	144%	-22%	13µM*	4%	-8%	?
Cn1c(=O)oc2cc(S(=O)(=O)CCC(=O)N3CCN(c4ccccc4)CC3)ccc21	-3%	18%	9.3µM*	-7%	0%	?
COc1ccc(CN(C)C(=O)C2CCN(C(=O)Nc3ccccc3)CC2)cc1OC	-7%	-9%	?	9%	0%	?
Cc1ccc(CNC(=O)CN2C(=O)C3CCCCN3c3ccc(C(=O)N(C)C)cc32)cc1 (configuration not stated)	·	·	·	·	16%	·
CCOc1ccc(NC(=O)CC2C(=O)N(c3cccc(C)c3)C(=O)N2Cc2ccco2)cc1 (configuration not stated)	·	·	·	·	11%	·
COc1ccccc1N1CCN(Cc2ccc(O)c3ncccc23)CC1	8%	3.5µM*	·	-96%	4%	2.6µM*
Cc1ccc2nc(N(CCCN(C)C)C(=O)c3ccco3)sc2c1	23%	10µM*	-9%	0%	-4%	37%
O=C(O)c1ccc2c(c1)C(=O)N(CCc1ccc(O)cc1)C2=O	-22%	·	-7%	·	?	3%
O=C(O)CN1C(=O)c2ccc(Oc3cccc4c3C(=O)N(CC(=O)O)C4=O)cc2C1=O	-11%	5%	·	-20%	?	-3%
Cc1ccc(-n2c(=O)[nH]c3ncccc3c2=O)cc1	-6%	13%	-2%	-2%	-1%	10%
CCOc1ccc(/C=N/NC(=O)c2ccc(F)cc2)cc1CN1CC2CC(C1)c1cccc(=O)n1C2 (configuration not stated)	67%	?	18%	-6%	-4%	5.2µM*
O=C(NCc1ccccc1)C(c1ccc(F)cc1)N(C(=O)c1csnn1)c1ccccc1 (configuration not stated)	-7%	12%	7%	0%	-3%	-18%
CC(C)C1C(=O)N(Cc2cn(CCC3OCCCO3)nn2)CCS(=O)(=O)N1Cc1ccc(-c2cccc(N(C)C)c2)cc1 (configuration not stated)	·	·	·	-24%	·	·
SMILES	AmpC no deterg	HCV inhibitor	Pf growth 96h	AMA1-RON2 inh	AmpC inh detg	Pf growth 48h
Cc1cnc(C(=O)O)c[n+]1[O-]	·	·	-10%	·	·	-9%
CC(OC(=O)c1ccco1)C(=O)NCc1cccs1 (configuration not stated)	-16%	20%	12µM*	15%	1%	0%
CCn1cc(C2=NC(C)(C)CO2)c2ccccc21	-3%	3.2µM*	-23%	3%	0%	·
Cc1cc(C)n(-c2cc(N3CCN(C(=O)c4ccc(C(C)(C)C)cc4)CC3)ccc2[N+](=O)[O-])n1	77%	?	9.3µM*	-20%	1%	4.7µM*
CCN(CC)c1ccc(/C=C/c2cccc[n+]2C)c(OC)c1	19%	0.89µM*	50%	-4%	?	0.37µM*
O=[N+]([O-])c1ccc(S(=O)(=O)Nc2ccc(-c3csc(-c4ccccc4)n3)cc2)cc1	-55%	·	8%	·	8%	-5%
COc1ccc(-c2cc(OC(=O)c3ccc(F)cc3)c3c(C)oc(C)c3c(=O)c2)cc1OC	·	·	·	·	16%	·
CCn1c(NC(=O)/C=C/c2ccc(F)cc2)nc2ccccc21	2%	?	?	95%	?	12µM*
CCOc1ccc(N2C(=O)N(Cc3c(F)cccc3Cl)c3ccccc3S2(=O)=O)cc1	·	·	·	·	8%	·
Cn1nnnc1Sc1ncnc2scc(-c3cc4ccccc4o3)c12	-34%	·	?	·	6%	4.1µM*
CCCCS(=O)CC(CS(=O)CCCC)OC(=O)c1ccccc1 (configuration not stated)	15%	6%	6.6µM*	4%	-17%	3%
CCOc1ccccc1NC(=O)Cn1c(=O)n(Cc2ccc(C(=O)NCCCOC)cc2)c(=O)c2ccccc21	·	·	·	·	21%	·
Cc1ccc(C)c(S(=O)(=O)N2CCN(C(C(=O)Nc3ccc(F)cc3)c3ccccc3)CC2)c1 (configuration not stated)	-25%	6%	54%	0%	?	13µM*
CCOc1ccc(-n2ccnc2SCC(=O)Nc2cccc3ccccc23)cc1	·	·	·	·	2%	·
COc1ccc(C2C(C(C)=O)=C(C)N=c3s/c(=C/c4ccc5c(c4)OCO5)c(=O)n32)cc1 (configuration not stated)	-30%	8%	?	·	?	13µM*
COc1cc2c(cc1OC)C(COc1cc(C)cc(C)c1)N(C(=O)c1ccc(S(=O)(=O)N3CCCC3)cc1)CC2 (configuration not stated)	·	·	·	·	6%	·
O=C(NC1CCCCC1)c1ccc2ccccc2c1	·	·	·	8%	·	·
